# Compound activity as filed in PubChem.
# ADAM10 inh = inhibits human ADAM10; 0.62% of 370,000 active; inhibition, % at 7 µM; recombinant ADAM10, EDANS/DABCYL FRET peptide cleavage, 3 h; AID 720582;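 active = inhibition above a per-campaign cutoff equal to the mean of compounds falling between control-based bounds plus 3 SD, cut at about 20% in these data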
# ADAM17 inh = inhibits human ADAM17. inhibition, % at 6.95 µM. recombinant ADAM17, EDANS/DABCYL FRET peptide cleavage. P78536. 0.83% of 370,000 active;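 active = inhibition above the mean of compounds lying between control limits plus 3 SD, set per campaign, cut at about 8.5% in these data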
# Target sequence (P78536 215-824 limits assumed): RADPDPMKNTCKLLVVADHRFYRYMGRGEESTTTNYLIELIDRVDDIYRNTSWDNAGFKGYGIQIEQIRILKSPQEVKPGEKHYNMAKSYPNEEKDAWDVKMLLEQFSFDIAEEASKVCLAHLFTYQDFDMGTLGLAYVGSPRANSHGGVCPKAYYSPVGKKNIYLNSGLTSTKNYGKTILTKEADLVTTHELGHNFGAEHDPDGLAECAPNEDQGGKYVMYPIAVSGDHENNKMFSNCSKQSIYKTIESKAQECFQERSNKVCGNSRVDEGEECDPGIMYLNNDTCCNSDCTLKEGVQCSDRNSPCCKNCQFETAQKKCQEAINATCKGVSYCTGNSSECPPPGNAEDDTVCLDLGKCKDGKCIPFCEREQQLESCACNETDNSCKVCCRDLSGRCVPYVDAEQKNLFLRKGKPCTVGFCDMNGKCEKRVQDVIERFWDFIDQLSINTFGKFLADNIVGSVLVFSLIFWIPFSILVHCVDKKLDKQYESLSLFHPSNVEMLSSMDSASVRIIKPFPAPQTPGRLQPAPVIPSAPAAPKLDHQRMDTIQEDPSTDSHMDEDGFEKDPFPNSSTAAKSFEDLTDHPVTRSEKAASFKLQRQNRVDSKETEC
# GC-A act = GC-A (human) enzyme activation | P16066 | HEK293 GC-A cells, cGMP TR-FRET, EC30 ANP; 0% at EC30 ANP, 100% saturating ANP | activation, % at 10 µM | 0.14% of 370,000 active | AID 1671463; in the data active = activation above about 40%
# NPR2 activator = GC-B (human) receptor activation; P20594; HEK293-GC-B cells, CNP EC30, cGMP TR-FRET; 0% at EC30 CNP, 100% saturating CNP; AID 1920062; activation, % at 10 µM; 0.11% of 370,000 active;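 active = activation at 10 µM reaching about 35% in either raw or pattern-adjusted values, limit read from the data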
# ADAM10 confirm = human ADAM10 inhibition, confirmation; shares compounds with ADAM10 inh; ADAM10 QFRET peptide cleavage, EDANS fluorescence; inhibition, % at 6.95 µM; 1% of 2,100 active; AID 743208;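 active = inhibition above about 20% chosen separately for each screening run, limit read from the data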
# ADAM17 ctr = counter-screen for ADAM10 exosite inhibitors: inhibitors of human ADAM17; 0.5% of 2,100 active; inhibition, % at 6.95 µM; ADAM17 QFRET peptide cleavage, EDANS fluorescence; shares compounds with ADAM10 inh; AID 743214;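 active = mean triplicate inhibition above the solvent-only control wells' mean plus 3 SD, cut at about 12% in these data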
# ADAM10 counter = counter-screen for ADAM17 exosite inhibitors: inhibitors of human ADAM10. shares compounds with ADAM17 inh. recombinant ADAM10, EDANS/DABCYL FRET peptide cleavage, 3 h. inhibition, % at 6.95 µM. 47% of 2,900 active;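 active = mean inhibition over the triplicate runs exceeds the activity threshold set in the earlier primary screen, cut at about 20% in these data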
# ADAM17 confirm = confirmation of inhibitors of human ADAM17; recombinant ADAM17, EDANS/DABCYL QFRET peptide cleavage; AID 743257; shares compounds with ADAM17 inh; inhibition, % at 6.95 µM; 65% of 2,900 active;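 active = mean inhibition across replicates above the hit cutoff set in the primary screen, cut at about 8.5% in these data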
# Hits are given with their value; i = inactive; nt = no result shown. Only some compounds are listed: those with a hit (about 1.3% of all), similar ones and a draw of the others.
SMILES,ADAM10 inh,ADAM17 inh,GC-A act,NPR2 activator,ADAM10 confirm,ADAM17 ctr,ADAM10 counter,ADAM17 confirm
COCCCNC(=O)C1CCC(=O)N(c2ccc3c(c2)OCO3)C1c1ccc(OC)cc1 (centres undefined),i,i,i,i,nt,nt,nt,nt
Cc1ccnc(NS(=O)(=O)c2ccc(NC(=O)C3COc4ccccc4O3)cc2)n1 (centres undefined),i,i,i,i,nt,nt,nt,nt
O=C(COC(=O)CCc1c[nH]c2ccccc12)NCCc1ccccc1,i,i,i,i,nt,nt,nt,nt
CCOc1ccc(Br)cc1S(=O)(=O)Nc1ccc(Cl)c(S(=O)(=O)N(CC)c2ccccc2)c1,27,9.4,i,i,i,i,35,19
COCCOc1ccc(C(F)(F)F)cc1NC(=O)COC(=O)c1cc([N+](=O)[O-])ccc1N1CCOCC1,22,8.9,i,i,i,i,i,8.9
CC1(C(=O)Nc2ccc3c(c2)OCO3)Cc2c(-c3cccc(C(F)(F)F)c3)ccnc2O1 (centres undefined),21,10,i,i,i,i,24,13
COC(=O)c1cc2cc(NS(=O)(=O)c3ccc(C)cc3)ccc2s1,28,15,i,i,i,i,i,10
O=S(=O)(Nc1ccc(C(O)(C(F)(F)F)C(F)(F)F)cc1)c1cccc2cccnc12,27,10,i,i,i,i,20,14
Cn1cnc([N+](=O)[O-])c1Sc1nnc(-c2ccccc2)c(-c2ccccc2)n1,i,i,i,i,nt,nt,nt,nt
Cc1cccc(NC(=O)CNC(=O)COC(=O)c2ccco2)c1C,i,i,i,i,nt,nt,nt,nt
O=C(/C=C/c1ccc([N+](=O)[O-])cc1)c1ccccc(=O)c1O,25.3,11.5,i,i,i,i,31.9,33.3
CCc1ccc(NC(=O)CO/N=C(\C)c2cc3ccccc3o2)cc1,24,13,i,i,i,i,i,13
COc1ccccc1-c1cnc(C(O)c2ccc(CN3CCCC3)cc2)[nH]1 (centres undefined),i,i,i,i,nt,nt,nt,nt
CCc1nc2ccc(C(=O)Nc3ccc(OC)c(OC)c3)cn2c1N(CC)Cc1cccc(Br)c1,26,12,i,i,i,i,i,9.8
Cn1ccnc1C1CCCCN1Cc1nc(-c2ccc(Cl)cc2)no1 (centres undefined),i,i,i,i,nt,nt,nt,nt
CCC1(c2ccccc2)NC(=O)N(CC(=O)Nc2ccc(S(=O)(=O)N3CC(C)CC(C)C3)cc2)C1=O (centres undefined),21.1,10.3,i,i,i,i,48.5,23.7
C/C(N)=C(/C#N)C(=O)CSc1nnc(Nc2cccc(C)c2C)s1,i,i,i,i,nt,nt,nt,nt
Cc1ccccc1C(=O)NCCOc1ccccc1Cl,i,i,i,i,nt,nt,nt,nt
CCCCOC(=O)Nc1ccc(C(=O)OCCC)cc1,i,i,i,i,nt,nt,nt,nt
O=C(Nc1cccs1)Nc1nnc([C@@H]2C[C@H](O)[C@@H](CO)O2)s1,i,i,i,i,nt,nt,nt,nt
O=S(=O)(N/N=C/c1cn(Cc2ccccc2)c2ccccc12)c1ccccc1,24,9.6,i,i,i,i,36,19
CCSc1ccc([C@@H]2[C@H]3C(=O)N(C)C(=O)[C@H]3[C@]3(C(=O)OC)CCCCN23)cc1,22,18,i,i,i,i,i,i
COc1cc(NC(=O)c2ccno2)cc(C(=O)Nc2cccc(C(F)(F)F)c2)c1,28.1,11.5,i,i,i,i,24.9,13.1
COc1ccc(C(CC(=O)c2ccccc2)CC(=O)c2ccccc2)cc1,20,11,i,i,i,i,i,i
CCCCCCCCOC(=O)C1=C(C)Nc2nnnn2C1c1cccs1 (centres undefined),20,10,i,i,i,i,21,i
SMILES,ADAM10 inh,ADAM17 inh,GC-A act,NPR2 activator,ADAM10 confirm,ADAM17 ctr,ADAM10 counter,ADAM17 confirm
O=C(/C=C/Nc1ccc(F)c(Cl)c1)c1ccccc1,i,i,i,i,nt,nt,nt,nt
O=C(NNc1cc(C(F)(F)F)nc2ccccc12)Nc1cccc(Cl)c1,i,i,i,i,nt,nt,nt,nt
CN(Cc1ccccc1)c1ccc(C(CC(N)=O)NC(=O)c2ccc(Br)cc2)cc1[N+](=O)[O-] (centres undefined),38.1,15.4,i,i,i,i,21.1,12.8
O=C(NC1CCCCN(Cc2cccc(Cl)c2)C1=O)c1ccccn1 (centres undefined),i,i,i,i,nt,nt,nt,nt
O=C1NC[C@H](Cc2ccc(O)cc2)N(C[C@@H]2CCCN2C[C@H](Cc2ccccc2)N2C[C@H](Cc3ccccc3)N(CCc3ccccc3)C(=O)C2=O)C1=O,i,i,i,i,nt,nt,nt,nt
CCOc1ccc2nc(NC(=O)c3cccc(N4C(=O)CCC4=O)c3)sc2c1,i,i,i,i,nt,nt,nt,nt
NC(=O)C1CCN(C(=O)CCSCc2ccc(Cl)c(Cl)c2)CC1,i,i,i,i,nt,nt,nt,nt
CCCS(=O)(=O)c1c(S(=O)(=O)CCC)c2ccc(C(N)=O)cn2c1C(=O)OC,i,i,i,i,nt,nt,nt,nt
OC(COc1ccccc1)CN(Cc1ccccc1)CC(O)COc1ccccc1 (centres undefined),i,i,i,i,nt,nt,nt,nt
COc1ccc(NC(=O)C(Sc2nnc(-c3ccncc3)n2-c2ccccc2C)c2ccccc2)cc1Cl (centres undefined),28,15,i,i,i,i,30,15
CCOC(=O)CC[C@H]1CC[C@]2(CCCN(C(=O)c3ccno3)C2)O1,i,i,i,i,nt,nt,nt,nt
Cn1c(CC(=O)NCCO)c(Sc2ccccc2)c2ccccc21,i,i,i,i,nt,nt,nt,nt
CC(C)(C)NS(=O)(=O)c1ccc(NC(=O)C(Sc2ccccc2)c2ccccc2)cc1 (centres undefined),41,19,i,i,i,i,44,22
COc1ccc(NC(=S)N(CCc2c(C)[nH]c3ccc(C)cc23)Cc2cccs2)cc1,i,i,i,i,nt,nt,nt,nt
C=CCN(c1ccccc1OC)S(=O)(=O)c1cccc(C(=O)OCC(=O)c2c[nH]c3ccccc23)c1,23,8.8,i,i,i,i,32,19
COc1ccc(S(=O)(=O)N2CCOCC2)cc1NC(=O)CCCSc1ccccc1,i,i,i,i,nt,nt,nt,nt
Cc1cccc(NS(=O)(=O)c2cc(C(=O)NCCC3=CCCCC3)ccc2Cl)c1,21,8.7,i,i,i,i,21,12
